Inconclusive results are not listed. Active and inactive are the calls of the source. The call rests on the fitted dose curve.
Assays:
[1] = target: Acetylcholinesterase (Homo sapiens) (UniProt P22303); assay: Acetylcholinesterase (AChE) small molecule antagonists: colormetric cell-based qHTS assay (AID 1347395); further: nearly all actives have a fitted effect of over 30% in size; further: potency means the concentration at half of the fitted maximal effect
Summary of the method: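 SH-SY5Y cells attached overnight, exposed to compound 30 min at 37 C, then given DTNB/acetylthiocholine; after 90 min at 37 C, colorimetric thiocholine read gives cellular AChE activity.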

[2] = target: Acetylcholinesterase (Homo sapiens) (UniProt P22303); assay: Acetylcholinesterase (AChE) small molecule antagonists: enzyme-based qHTS assay (AID 1347397); conditions: Potency: AChE enzyme activity inhibition; outcome: AChE enzyme activity inhibition; further: nearly all actives have a fitted effect of over 55% in size; further: potency means the concentration at half of the fitted maximal effect
Summary of the method: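 Tox21 library chemicals are tested in qHTS format against recombinant human AChE. The enzyme, dispensed at 50 mU/mL, sits with compound for 30 min at room temperature. A DTNB–acetylthiocholine cocktail follows, and colour is read after 10 min.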

[3] = target: Acetylcholinesterase (Homo sapiens) (UniProt P22303); assay: Acetylcholinesterase (AChE) small molecule antagonists: fluorescence cell-based qHTS assay (AID 1347398); conditions: Potency: AChE activity; outcome: AChE activity; further: nearly all actives have a fitted effect of over 50% in size; further: potency means the concentration at half of the fitted maximal effect
Summary of the method: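 Cellular AChE inhibition: SH-SY5Y cells treated with test chemical for 30 min at 37 C, then acetylthiocholine hydrolysis followed over 40 min at room temperature via thiocholine-reactive Thiolite Green fluorescence (490/520 nm).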

[4] = target: Acetylcholinesterase (Homo sapiens) (UniProt P22303); assay: Acetylcholinesterase (AChE) small molecule antagonists: enzyme-based qHTS assay with human liver microsomes (AID 1347399); conditions: Potency: qHTS inhibition; outcome: qHTS inhibition; further: nearly all actives have a fitted effect of over 60% in size
Summary of the method: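 Recombinant human AChE (50 mU/mL in the enzyme mix) and human liver microsomes (0.25 mg/mL final) were preincubated with compound and NADPH (0.25 mg/mL final) for 30 min at 37 C. Acetylthiocholine/DTNB was then added; thiocholine was read colorimetrically after 10 min at room temperature.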
On the % scale 0 is the no-effect control and ±100 the full control effect.

Chain of Acetylcholinesterase (Homo sapiens) (P22303 whole entry, looked up): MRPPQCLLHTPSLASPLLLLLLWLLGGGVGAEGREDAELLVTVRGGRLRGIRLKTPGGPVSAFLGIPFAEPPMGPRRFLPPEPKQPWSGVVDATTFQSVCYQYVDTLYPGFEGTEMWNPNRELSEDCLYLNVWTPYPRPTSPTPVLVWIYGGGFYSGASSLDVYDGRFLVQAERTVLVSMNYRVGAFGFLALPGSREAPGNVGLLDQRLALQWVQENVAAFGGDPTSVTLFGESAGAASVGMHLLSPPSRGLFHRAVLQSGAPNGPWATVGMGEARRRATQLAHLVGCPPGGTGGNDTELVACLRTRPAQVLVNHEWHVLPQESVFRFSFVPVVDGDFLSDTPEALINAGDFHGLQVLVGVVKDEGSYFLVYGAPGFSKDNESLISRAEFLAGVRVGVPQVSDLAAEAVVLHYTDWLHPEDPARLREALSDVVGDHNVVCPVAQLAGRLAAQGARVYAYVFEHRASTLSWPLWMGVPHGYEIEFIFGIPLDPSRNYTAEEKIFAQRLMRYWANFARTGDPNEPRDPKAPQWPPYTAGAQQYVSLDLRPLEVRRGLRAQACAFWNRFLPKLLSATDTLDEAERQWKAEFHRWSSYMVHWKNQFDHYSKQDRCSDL

C=C[Si](OC)(OC)OC
inactive: Potency [1] | Potency [2] | Potency [3] | Potency [4]

CNC(=O)NC
inactive: Potency [1] | Potency [2] | Potency [3] | Potency [4]

CCCCCCCC(=O)OCC(COC(=O)CCCCCCC)OC(=O)CCCCCCC
inactive: Potency [1] | Potency [2] | Potency [3] | Potency [4]

O=C(O)CCSCCC(=O)O
inactive: Potency [1] | Potency [2] | Potency [3] | Potency [4]

CCCCN(CCCC)CCCCCCN(CCCC)CCCC
inactive: Potency [1] | Potency [2] | Potency [3] | Potency [4]

N#Cc1ccccc1
inactive: Potency [1] | Potency [2] | Potency [3] | Potency [4]

CCCCC(CC)COC(=O)c1ccc(N(C)C)cc1 (stereo not given)
inactive: Potency [1] | Potency [2] | Potency [3] | Potency [4]

COc1cc(/C=C/C(N)=O)cc(OC)c1OC
inactive: Potency [1] | Potency [2] | Potency [3] | Potency [4]

CCCCCCCCCCCCCCC(=O)O
inactive: Potency [1] | Potency [2] | Potency [3] | Potency [4]

CCn1cc(C(=O)O)c(=O)c2cc(F)c(N3CCNCC3)nc21
inactive: Potency [1] | Potency [2] | Potency [3] | Potency [4]

CC/C(=C(\c1ccc(O)cc1)c1ccc(OCCN(C)C)cc1)c1ccccc1
active: Potency [1] 44.9 µM | Potency [2] 79.9 µM | Potency [3] 40 µM
inactive: Potency [4]

C[C@]12C=CC(=O)C=C1CC[C@@H]1[C@@H]2[C@@H](O)C[C@@]2(C)[C@H]1CC[C@]2(O)C(=O)CO
inactive: Potency [1] | Potency [2] | Potency [3] | Potency [4]

CN1[C@@H]2CC[C@H]1CC(OC(=O)c1c[nH]c3ccccc13)C2 (stereo not given in full)
inactive: Potency [1] | Potency [2] | Potency [3] | Potency [4]

O=C(O)c1cc(=O)[nH]c(=O)[nH]1
inactive: Potency [1] | Potency [2] | Potency [3] | Potency [4]

c1ccc2sc(SSN3CCOCC3)nc2c1
inactive: Potency [1] | Potency [2] | Potency [3] | Potency [4]

Clc1ccc2c(Cl)ccnc2c1
inactive: Potency [1] | Potency [2] | Potency [3] | Potency [4]

OCCCc1ccccc1
inactive: Potency [1] | Potency [2] | Potency [3] | Potency [4]

CC(=O)Nc1ccc(/C=N/NC(N)=S)cc1
inactive: Potency [1] | Potency [2] | Potency [3] | Potency [4]

O=C1c2ccccc2Cc2ccccc21
inactive: Potency [1] | Potency [2] | Potency [3] | Potency [4]

Cc1[nH]c(C)c(Cl)c(=O)c1Cl
inactive: activity, negative = inhibition [1] 1.65% [at 23.6 µM] | activity change, negative = inhibition [2] -0.693% [at 23.6 µM] | activity change, negative = inhibition [3] -0.55% [at 23.8 µM] | activity change, negative = inhibition [4] -0.336% [at 23.6 µM]

COC(=O)c1ccccc1OC
inactive: Potency [1] | Potency [2] | Potency [3] | Potency [4]

COC(c1ccccc1)(c1ccccc1)[C@H](Oc1nc(C)cc(C)n1)C(=O)O
inactive: Potency [1] | Potency [2] | Potency [3] | Potency [4]

Cc1ccc(N=Nc2c(O)c(C(=O)O)cc3ccccc23)c(S(=O)(=O)O)c1
inactive: Potency [1] | Potency [2] | Potency [3] | Potency [4]

NNc1nc(-c2ccc([N+](=O)[O-])cc2)cs1
inactive: Potency [1] | Potency [2] | Potency [3] | Potency [4]

Cc1cc2c(C(C)C)c(O)c(O)c(C=O)c2c(O)c1-c1c(C)cc2c(C(C)C)c(O)c(O)c(C=O)c2c1O
inactive: Potency [1] | Potency [2] | Potency [3] | Potency [4]

N#Cc1ccc(CC(=O)c2cccc(C(F)(F)F)c2)cc1
inactive: Potency [1] | Potency [2] | Potency [3] | Potency [4]

Nc1nnnn1-c1ccccc1
inactive: Potency [1] | Potency [2] | Potency [3] | Potency [4]

CCN1CCCC1=O
inactive: Potency [1] | Potency [2] | Potency [3] | Potency [4]

O=C(O)C(=O)Nc1cccc(-c2nn[nH]n2)c1
inactive: Potency [1] | Potency [2] | Potency [3] | Potency [4]

CCCCCCCCCCCCCCCCCC(=O)OCC(CC)CCCC (stereo not given)
inactive: Potency [1] | Potency [2] | Potency [3] | Potency [4]

CC(C)(C)C1=CC(=O)C=C(C(C)(C)C)C1=O
inactive: Potency [1] | Potency [2] | Potency [3] | Potency [4]

CCN1C=CN(C)C1C (stereo not given)
inactive: Potency [1] | Potency [2] | Potency [3] | Potency [4]

NNC(=O)c1ccncc1
inactive: Potency [1] | Potency [2] | Potency [3] | Potency [4]

COc1cc(NC(=O)CC(C)=O)c(OC)cc1Cl
inactive: Potency [1] | Potency [2] | Potency [3] | Potency [4]

Cc1ccc(S(=O)(=O)NC(=O)NC2CCCC2)cc1
inactive: Potency [1] | Potency [2] | Potency [3] | Potency [4]

C[C@@H](O)[C@H]1C(=O)N2C(C(=O)O)=C(S[C@@H]3CN[C@H](C(=O)N(C)C)C3)[C@H](C)[C@H]12
inactive: Potency [1] | Potency [2] | Potency [3] | Potency [4]

C=C1C[C@H]2[C@@H]3C=C(C)C4=CC(=O)CC[C@]4(C)[C@H]3CC[C@]2(C)[C@@]1(OC(C)=O)C(C)=O
inactive: Potency [1] | Potency [2] | Potency [3] | Potency [4]

NCCNCCN
inactive: Potency [1] | Potency [2] | Potency [3] | Potency [4]

CC1=CC[C@H](CC=O)C1(C)C
inactive: Potency [1] | Potency [2] | Potency [3] | Potency [4]

CC(C=O)Cc1ccc(C(C)(C)C)cc1 (stereo not given)
inactive: Potency [1] | Potency [2] | Potency [3] | Potency [4]

COC(=O)/C=C\C(=O)OC
inactive: Potency [1] | Potency [2] | Potency [3] | Potency [4]

Cc1cc(=O)[nH]c(C(C)C)n1
inactive: Potency [1] | Potency [2] | Potency [3] | Potency [4]

NCC(=O)CCC(=O)O
inactive: Potency [1] | Potency [2] | Potency [3] | Potency [4]

Cc1c(Cn2ccnc2)c2ccccc2n1CCC(=O)O
inactive: Potency [1] | Potency [2] | Potency [3] | Potency [4]

C=CCCCCCCCCCC
inactive: Potency [1] | Potency [2] | Potency [3] | Potency [4]

CCCCCCCCCCC(=O)O
inactive: Potency [1] | Potency [2] | Potency [3] | Potency [4]

CC1(C)C(=O)NC(=O)N1CO
inactive: Potency [1] | Potency [2] | Potency [3] | Potency [4]

O=C(N[C@@H](Cc1ccccc1)[C@@H](O)C(=O)N1C[C@@H](O)[C@@H](O)C1)c1cc2cc(Cl)ccc2[nH]1
inactive: Potency [1] | Potency [2] | Potency [3] | Potency [4]

C[N+]1(CC2COC(c3ccccc3)(C3CCCCC3)O2)CCCCC1 (stereo not given)
inactive: Potency [1] | Potency [2] | Potency [3] | Potency [4]

Cc1ccc(-n2nc(C(C)(C)C)cc2NC(=O)Nc2ccc(OCCN3CCOCC3)c3ccccc23)cc1
inactive: Potency [1] | Potency [2] | Potency [3] | Potency [4]

CN1C(=O)CC[C@H]1c1cccnc1
inactive: Potency [1] | Potency [2] | Potency [3] | Potency [4]

Cc1oc(C)c(C(=O)Nc2ccccc2)c1C
inactive: Potency [1] | Potency [2] | Potency [3] | Potency [4]

C=CC(=O)OCCCCCCOC(=O)C=C
inactive: Potency [1] | Potency [2] | Potency [3] | Potency [4]

COc1cc(NS(=O)(=O)c2ccc(N)cc2)nc(OC)n1
inactive: Potency [1] | Potency [2] | Potency [3] | Potency [4]

CCC(C)Nc1ccc(NC(C)CC)cc1 (stereo not given)
inactive: Potency [1] | Potency [2] | Potency [4]
active: Potency [3] 40.7 µM

CCCCN(CCN(CCCC)C(=O)N1CCOCC1)C(=O)N1CCOCC1
inactive: Potency [1] | Potency [2] | Potency [3] | Potency [4]

CC(C[N+](C)(C)C)OC(N)=O (stereo not given)
inactive: Potency [1] | Potency [2] | Potency [3] | Potency [4]

Cc1cccc(S(=O)(=O)O)c1C
inactive: Potency [1] | Potency [2] | Potency [3] | Potency [4]

C1CN(SSN2CCOCC2)CCO1
inactive: Potency [1] | Potency [2] | Potency [3] | Potency [4]

CCCCCc1cccc(=O)o1
inactive: Potency [1] | Potency [2] | Potency [3] | Potency [4]

— PubChem BioAssay (Tox21)
